Measured values published in PubChem BioAssay (NCATS).
Records with an inconclusive call do not appear. A call without a number means that no potency is given here. Active and inactive are the calls of the source. The call rests on the fitted dose curve; in most records, active means well fitted inhibition curve with a large enough effect; inconclusive means small, poorly fitted or top-dose-only effect; inactive means flat fitted curve, though single readings scatter.

Biological target: Voltage-gated inwardly rectifying potassium channel KCNH2 (Homo sapiens) (UniProt Q12809)
Test: qHTS Assay for Small Molecule Inhibitors of the Human hERG Channel Activity (AID 588834);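 further: lower thallium flux fluorescence means stronger hERG block; nearly all actives have a fitted effect of over 50% in size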
Outline: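 Cells were infected with hERG-BacMam virus for 4 hrs at room temperature, grown overnight, then seeded at 2000/well. After dye loading and roughly 10 min compound treatment, thallium influx was triggered and fluorescence recorded.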
Potency means the concentration at half of the fitted maximal effect.

Sequence of Voltage-gated inwardly rectifying potassium channel KCNH2 (Homo sapiens) (Q12809 whole entry, looked up): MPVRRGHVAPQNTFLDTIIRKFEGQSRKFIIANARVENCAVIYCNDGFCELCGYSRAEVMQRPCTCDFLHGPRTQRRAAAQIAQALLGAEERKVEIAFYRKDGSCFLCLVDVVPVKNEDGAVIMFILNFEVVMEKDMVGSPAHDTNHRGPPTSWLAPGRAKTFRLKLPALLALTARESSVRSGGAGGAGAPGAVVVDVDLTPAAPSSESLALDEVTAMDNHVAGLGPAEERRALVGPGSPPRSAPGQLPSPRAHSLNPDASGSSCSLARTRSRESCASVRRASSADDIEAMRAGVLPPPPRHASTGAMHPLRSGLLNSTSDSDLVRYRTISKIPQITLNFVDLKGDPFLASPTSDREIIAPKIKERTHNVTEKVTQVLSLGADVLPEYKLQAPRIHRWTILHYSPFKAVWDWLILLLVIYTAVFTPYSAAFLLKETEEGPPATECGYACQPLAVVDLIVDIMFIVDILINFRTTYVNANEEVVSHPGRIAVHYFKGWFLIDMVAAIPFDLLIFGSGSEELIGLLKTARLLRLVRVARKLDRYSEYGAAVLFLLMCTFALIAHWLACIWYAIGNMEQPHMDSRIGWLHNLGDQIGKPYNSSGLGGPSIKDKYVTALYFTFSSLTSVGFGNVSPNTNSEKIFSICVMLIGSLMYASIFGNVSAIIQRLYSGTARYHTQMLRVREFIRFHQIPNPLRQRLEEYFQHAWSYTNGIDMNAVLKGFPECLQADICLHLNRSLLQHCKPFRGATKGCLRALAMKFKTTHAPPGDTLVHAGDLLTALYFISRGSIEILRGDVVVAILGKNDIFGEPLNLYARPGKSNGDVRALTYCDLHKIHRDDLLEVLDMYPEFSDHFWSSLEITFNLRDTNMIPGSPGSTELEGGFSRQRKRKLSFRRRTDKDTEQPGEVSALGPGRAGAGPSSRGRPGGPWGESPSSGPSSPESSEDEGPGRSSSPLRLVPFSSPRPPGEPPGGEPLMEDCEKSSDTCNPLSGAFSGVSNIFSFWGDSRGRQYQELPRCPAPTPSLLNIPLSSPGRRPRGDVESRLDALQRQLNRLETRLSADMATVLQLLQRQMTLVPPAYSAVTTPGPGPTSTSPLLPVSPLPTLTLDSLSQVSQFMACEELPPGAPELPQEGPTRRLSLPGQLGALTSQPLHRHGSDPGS

| Molecule | Potency |
| --- | --- |
| CN(C)C=Nc1c(I)cc(I)c(CCC(=O)O)c1I | inactive |
| COc1ccc2c(c1)N(C[C@H](C)CN(C)C)c1ccccc1S2 | 8.91 µM (active) |
| CCc1ncnc2cc(OC)c(OC)cc12 | inactive |
| CC1CS(=O)(=O)CCN1/N=C/c1ccc([N+](=O)[O-])o1 (stereo not drawn) | inactive |
| O=[n+]1ccn([O-])c2ccccc21 | inactive |
| C/C(=C\C(=O)OCCCCCCCCC(=O)O)C[C@@H]1OC[C@H](C[C@@H]2O[C@H]2[C@@H](C)[C@H](C)O)[C@@H](O)[C@H]1O | inactive |
| CCN(CC)CCOC[C@H]1O[C@@H](O)[C@H](OCCN(CC)CC)[C@@H](O)[C@@H]1O | inactive |
| H-RKDVY-OH | inactive |
| CCCCCCCCCCCCOCCCN | inactive |
| N=C(N)c1ccc(/C=C/c2ccc(C(=N)N)cc2O)cc1 | inactive |
| CSCCC(N)C(=O)O (stereo not drawn) | inactive |
| CC/C=C\C/C=C\C/C=C\C/C=C\C/C=C\CCCC(=O)O | inactive |
| CC(C)C[C@@H](NC(=O)[C@@H](O)[C@H](N)Cc1ccccc1)C(=O)O | inactive |
| C[C@@H]1O[C@@H](OC[C@H]2O[C@@H](Oc3c(-c4ccc(OCCO)c(OCCO)c4)oc4cc(OCCO)cc(O)c4c3=O)[C@H](O)[C@@H](O)[C@@H]2O)[C@H](O)[C@H](O)[C@H]1O | inactive |
| CC(=O)Oc1cccc(C(=O)O)c1OC(C)=O | inactive |
| COc1cc(S(C)=O)ccc1-c1nc2ncccc2[nH]1 (stereo not drawn) | inactive |
| CC1=CC(=C(c2ccc(N)cc2)c2ccc(N)cc2)C=CC1=N | inactive |
| O=C(OC[C@H]1O[C@@H](OC(=O)c2cc(O)c(O)c(OC(=O)c3cc(O)c(O)c(O)c3)c2)[C@H](OC(=O)c2cc(O)c(O)c(OC(=O)c3cc(O)c(O)c(O)c3)c2)[C@@H](OC(=O)c2cc(O)c(O)c(OC(=O)c3cc(O)c(O)c(O)c3)c2)[C@@H]1OC(=O)c1cc(O)c(O)c(OC(=O)c2cc(O)c(O)c(O)c2)c1)c1cc(O)c(O)c(OC(=O)c2cc(O)c(O)c(O)c2)c1 | 25.1 µM (active) |
| NC[C@H]1O[C@H](O[C@H]2[C@H](O)[C@@H](O[C@H]3O[C@H](CO)[C@@H](O)[C@H](N)[C@H]3O)[C@H](N)C[C@@H]2N)[C@H](O)[C@@H](O)[C@@H]1O | inactive |

| Molecule | Potency |
| --- | --- |
| CC(O)CN(C)C (stereo not drawn) | inactive |
| C[C@@](Cc1ccc(O)c(O)c1)(NN)C(=O)O | inactive |
| O=C1NC(=O)[C@H]2[C@@H]1[C@@H]1C=C[C@H]2C1 | inactive |
| CC(C)=CCC/C(C)=C/CC/C(C)=C/CC/C=C(\C)CC/C=C(\C)CCC=C(C)C | inactive |
| CCCCCCCCCC(=O)NO | inactive |
| NC(=O)OC[C@@H]1[C@H](NC(=O)/C(=N\OCC(=O)O)c2csc(N)n2)C(=O)N1S(=O)(=O)O | inactive |
| CC(=O)[C@@]1(O)CC[C@H]2[C@@H]3C=C(Cl)C4=CC(=O)[C@@H]5C[C@@H]5[C@]4(C)[C@H]3CC[C@@]21C | inactive |
| COc1ccc(C(=O)/C(Br)=C\C(=O)O)cc1 | inactive |
| OCC1(CO)COC(C(Cl)(Cl)Cl)OC1 | inactive |
| COc1ccc(/C=N/NC(=O)c2ccncc2)c(C(=O)O)c1OC | inactive |
| CNCC(=O)N[C@@H](CCCN=C(N)N)C(=O)N[C@H](C(=O)N[C@@H](Cc1ccc(O)cc1)C(=O)N[C@H](C(=O)N[C@@H](Cc1cnc[nH]1)C(=O)N1CCC[C@H]1C(=O)N[C@@H](C)C(=O)O)C(C)C)C(C)C | inactive |
| CCN(CC)C(=O)[C@]1(c2ccccc2)C[C@@H]1CN | inactive |
| C[C@H]1[C@@H](OC(=O)CCC(=O)O)O[C@@H]2OC3(C)CC[C@H]4[C@H](C)CC[C@@H]1[C@@]24OO3 | inactive |
| CNC(C)CCC=C(C)C (stereo not drawn) | 1.58 µM (active) |
| CCC(O)c1ccccc1 (stereo not drawn) | inactive |
| O=P(O)(O)OC[C@H](O)CO | inactive |
| C#C[C@]1(O)CC[C@@H]2[C@H]3CCC4=CC(=O)CC[C@H]4[C@H]3C(=C)C[C@@]21CC | inactive |
| CN[C@H](CC(C)C)C(=O)N[C@H]1C(=O)N[C@@H](CC(N)=O)C(=O)N[C@H]2C(=O)N[C@H]3C(=O)N[C@H](C(=O)N[C@@H](C(=O)O)c4cc(O)cc(O)c4-c4cc3ccc4O)[C@H](O)c3ccc(c(Cl)c3)Oc3cc2cc(c3O[C@@H]2O[C@H](CO)[C@@H](O)[C@H](O)[C@H]2O[C@H]2C[C@](C)(N)C(O)[C@H](C)O2)Oc2ccc(cc2Cl)[C@H]1O (stereo partly drawn) | inactive |
| CC1C(=O)CC2C3(C)CCC2(C(C)C(=O)O)C(=O)C13 (stereo not drawn) | inactive |
